Measured values: PubChem BioAssay AID1159580 (chemical genetic matrix, 2015)
“And” between values parts separate entries of the source, which are not always exact repeats. Equal values may be shown once. The campaign covered roughly 5,500 compounds. About 2,000 (36%) were called active. Roughly 18% stayed inconclusive and do not appear here. Cut-off read from the data, not from the text of the source: active = normalized growth mostly below about 0.91 (no sharp cut-off); inconclusive = no clear call, values can overlap the other calls; inactive = mostly above about 0.92. Some of the results follow.

Assay: chemical genetic growth profiling, strain panel (AID 1159580);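 note: tested at 20 µM; growth read once vehicle control cultures reached saturation at 30 °C; 1 = growth at the plate median or of vehicle wells; lower values mean less growth of the strain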
Conditions: S. cerevisiae deletion strains, growth OD

Measured: normalized growth

CC(=O)O[C@H]1CC[C@@]2(C)C(C[C@@H](OC(C)=O)[C@]3(C)C2CC[C@@]2(C)[C@H](c4ccoc4)OC(=O)[C@H]4O[C@]423)C1(C)C (some centres not stated)
inactive: locus YAL013W, strain DEP1, active compounds read low 0.993 | locus YAL021C, strain ccr4, active compounds read low 1.01 | locus YAL026C, strain drs2, active compounds read low 1 | locus YAL030W, strain snc1, active compounds read low 0.99 | locus YBL061C, strain skt5, active compounds read low 0.996 | locus YBR009C, strain hhf1, active compounds read low 0.987 | locus YBR021W, strain FUR4, active compounds read low 0.999 | locus YBR023C, strain chs3, active compounds read low 0.997 | locus YBR171W, strain sec66, active compounds read low 1 | locus YBR229C, strain ROT2, active compounds read low 1 | locus YBR231C, strain swc5, active compounds read low 1.01 | locus YBR279W, strain paf1, active compounds read low 1 | locus YCL011C, strain gbp2, active compounds read low 0.993 | locus YCL016C, strain dcc1, active compounds read low 1 | locus YCL029C, strain bik1, active compounds read low 1.01 | locus YCL061C, strain MRC1, active compounds read low 1 | locus YCL069W, strain vba3, active compounds read low 0.998 | locus YCR088W, strain abp1, active compounds read low 0.995 | locus YDL005C, strain med2, active compounds read low 0.996 | locus YDL035C, strain GPR1, active compounds read low 0.998 | locus YDL040C, strain nat1, active compounds read low 0.988 | locus YDL074C, strain BRE1, active compounds read low 1.04 | locus YDL101C, strain DUN1, active compounds read low 1.03 | locus YDL185W, strain tfp1, active compounds read low 1.01 | locus YDL192W, strain arf1, active compounds read low 0.992 | locus YDR001C, strain nth1, active compounds read low 0.99 | locus YDR069C, strain doa4, active compounds read low 0.991 | locus YDR101C, strain arx1, active compounds read low 1.01 | locus YDR137W, strain rgp1, active compounds read low 1.08 | locus YDR159W, strain sac3, active compounds read low 0.983 | locus YDR162C, strain NBP2, active compounds read low 1.02 | locus YDR195W, strain ref2 0.93 | locus YDR297W, strain sur2, active compounds read low 0.999 | locus YDR318W, strain mcm21, active compounds read low 1.01 | locus YDR334W, strain swr1, active compounds read low 0.985 | locus YDR335W, strain msn5, active compounds read low 0.999 | locus YDR388W, active compounds read low 1.01 | locus YDR392W, strain spt3, active compounds read low 0.914 | locus YDR502C, strain sam2, active compounds read low 1.03 | locus YEL003W, strain gim4, active compounds read low 0.991 | locus YEL037C, strain rad23, active compounds read low 0.988 | locus YEL061C, strain CIN8 (second series), active compounds read low 0.987 | locus YEL061C, strain CIN8, active compounds read low 1.01 | locus YER015W, strain faa2, active compounds read low 0.998 | locus YER016W, strain bim1, active compounds read low 0.999 | locus YER110C, active compounds read low 1.02 | locus YER111C, strain swi4, active compounds read low 0.983 | locus YER155C, strain BEM2 (second series), active compounds read low 0.988 | locus YER155C, strain BEM2, active compounds read low 1 | locus YER167W, strain BCK2, active compounds read low 0.993 | locus YFR010W, strain ubp6, active compounds read low 0.992 | locus YGL078C, strain dbp3, active compounds read low 1.02 | locus YGL086W, strain mad1, active compounds read low 1.01 | locus YGL167C, strain pmr1, active compounds read low 0.994 | locus YGL173C, strain kem1, active compounds read low 1 | locus YGL227W, strain vid30, active compounds read low 1 | locus YGL240W, strain doc1, active compounds read low 0.978 | locus YGL248W, strain PDE1, active compounds read low 1.02 | locus YGL253W, strain hxk2, active compounds read low 1 | locus YGR078C, strain PAC10, active compounds read low 1.02 | locus YGR135W, strain pre9, active compounds read low 1.06 | locus YGR229C, strain SMI1, active compounds read low 0.959 | locus YGR252W, strain gcn5, active compounds read low 1.1 | locus YHR013C, strain ard1, active compounds read low 0.981 | locus YHR027C, strain rpn1, active compounds read low 0.998 | locus YHR030C, strain SLT2, active compounds read low 1.05 | locus YHR079C, strain IRE1 (second series), active compounds read low 1.02 | locus YHR079C, strain IRE1, active compounds read low 1.04 | locus YHR094C, strain hxt1, active compounds read low 1.01 | locus YHR129C, strain ARP1, active compounds read low 1.01 | locus YHR142W, strain chs7, active compounds read low 1.03 | locus YHR200W, strain rpn10, active compounds read low 1.04 | locus YIL066C, strain RNR3, active compounds read low 0.999 | locus YIL073C, strain SPO22, active compounds read low 1.04 | locus YIL125W, strain kgd1, active compounds read low 1.01 | locus YIR030C, strain dcg1, active compounds read low 1 | locus YJL092W, strain hpr5, active compounds read low 0.998 | locus YJL095W, strain BCK1 (second series), active compounds read low 1 | locus YJL095W, strain BCK1, active compounds read low 1.07 and 1.04 | locus YJL115W, strain asf1, active compounds read low 0.997 | locus YJL129C, strain trk1, active compounds read low 0.987 | locus YJL134W, strain LCB3, active compounds read low 1.01 | locus YJL154C, strain vps35, active compounds read low 1 | locus YJL164C, strain tpk1, active compounds read low 0.995 | locus YJL166W, strain qcr8, active compounds read low 1 | locus YJL168C, strain set2, active compounds read low 1.01 | locus YJL187C, strain SWE1 (second series), active compounds read low 1.04
